In the library only some 9.2% were active in any assay of this set; here they are far more common.
NPC1 prom act = activators of NPC1 promoter; AID 485313; Huh7 NPC1 promoter luciferase reporter, 24 h; 2.4% of 320,000 active; Potency, µM (doses to about 9.22 µM), inactives show at the top dose activation, hits mostly activators; further: % of control where 0% means no effect; nearly all actives have a fitted effect of over 60% in size
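NPC1 promoter–luciferase Huh7 cells; 24 h compound; luminescence.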
ELG1 DNA repair = inhibitors of ELG1-dependent DNA repair in HEK293T cells; HEK293T ELG1-luciferase reporter, luminescence, 16 h; DNA damage induced by 5-fluorouridine; Potency, µM (series often up to 46.1 µM), inactives show top-dose activity change, negative = inhibition, most hits filed as inhibitors; 2.3% of 330,000 active; AID 504467; further: on the % scale 0 is the no-effect control and ±100 the full control effect; nearly all actives have a fitted effect of over 55% in size
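Overnight (16 hr) co-exposure of 2,000 cells/well to 5-fluorouridine and compound at 37 °C preceded detection. Luciferase was quantified via ONE-Glo luminescence; loss of signal denotes inhibition.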
ELG1 genotox = genotoxicity induction in ELG1-luciferase HEK293T cells; HEK293T ELG1-luciferase reporter, luminescence, 16 h; Potency, µM (titrated, usually from 46 µM), for the others: at the top dose activity change, positive = activation, usual class: activators; 1.3% of 330,000 active; AID 504466; further: % of control where 0% means no effect; nearly all actives have a fitted effect of over 60% in size
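Quantitative HTS format in 1536-well plates. HEK293T ELG1-luciferase reporter cells receive test compound and are incubated 16 hr at 37 °C, 5% CO2; ONE-Glo added, 30 min room temperature, then luminescence read.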
Rab9 promoter act = Rab9 promoter activation | Huh7 Rab9 promoter-luciferase reporter, luminescence, 24 h | Potency, µM (titrated, usually from 9.22 µM), for inactives: at the top dose activation, negative = inhibition, actives largely listed as activators | 2.8% of 320,000 active | AID 485297; further: % of control where 0% means no effect; nearly all actives have a fitted effect of over 60% in size
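Steps: seed 1500 Huh7 Rab9-luc cells per well, rest 2 h at 37 °C; add compound in DMSO; incubate 24 h; add luciferase reagent, 10 min ambient; read luminescence.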
SMN2 splice enh = increases expression of the SMN2 splice variant; AID 1458; 2.8% of 210,000 active; HEK293 SMN2-luciferase splicing reporter, luminescence, 30-36 h; Potency, µM (doses to about 46.1 µM), for inactives: at the highest dose activity change, positive = activation, usual class: activators; further: % of control where 0% means no effect; nearly all actives have a fitted effect of over 55% in size
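qHTS luciferase splicing reporter: luminescence rises when SMN2 exon 7 is included in transfected HEK293 cells. Compound exposure lasted 30-36 h at 37C, with 4.5 mM final sodium butyrate as control, followed by a ONE-Glo read.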
FLuc counter = inhibits or activates purified firefly luciferase, miR-21 counter-screen; P08659; purified FLuc, Km substrates, luminescence inhibition; Potency, µM (top dose mostly 57.5 µM), inactives show at the highest dose activity change, negative = inhibition, most hits filed as inhibitors; 6.9% of 360,000 active;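 further: plate controls were vehicle for no effect and reference inhibitor for full effect; nearly all actives have a fitted effect of over 55% in size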
Target sequence (P08659 whole entry, looked up): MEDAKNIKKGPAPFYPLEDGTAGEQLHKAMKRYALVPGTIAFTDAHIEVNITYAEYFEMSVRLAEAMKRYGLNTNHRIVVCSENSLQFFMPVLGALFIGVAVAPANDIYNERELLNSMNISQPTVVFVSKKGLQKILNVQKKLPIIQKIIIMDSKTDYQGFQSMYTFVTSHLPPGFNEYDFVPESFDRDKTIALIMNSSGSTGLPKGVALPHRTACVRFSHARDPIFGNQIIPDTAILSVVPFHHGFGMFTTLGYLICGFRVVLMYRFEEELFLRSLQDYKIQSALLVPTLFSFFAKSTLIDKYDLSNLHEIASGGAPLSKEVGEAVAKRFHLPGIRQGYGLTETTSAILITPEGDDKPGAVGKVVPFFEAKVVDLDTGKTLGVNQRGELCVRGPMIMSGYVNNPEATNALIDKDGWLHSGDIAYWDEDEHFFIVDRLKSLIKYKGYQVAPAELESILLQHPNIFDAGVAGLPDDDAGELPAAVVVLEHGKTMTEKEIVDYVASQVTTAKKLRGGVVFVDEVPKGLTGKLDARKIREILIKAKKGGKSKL
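Biochemical qHTS of compounds, final roughly 60 µM downward over six points, against 10 nM purified firefly luciferase using Km concentrations of substrates (10 uM D-luciferin, 10 uM ATP) in Tris acetate pH 7.5 buffer; luminescence output.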
An asterisk follows results filed as active; ? = inconclusive; / = no result given; [ ] = dose if it differs, or a comment. The call rests on the fitted dose curve; in most records, active means well fitted curve in the direction sought with a large enough effect; inconclusive means small, poorly fitted or top-dose-only effect, or another doubt; inactive means no such curve, though single readings can be large; an effect the other way counts as inactive or inconclusive. Potency means the concentration at half of the fitted maximal effect.

SMILES	NPC1 prom act	ELG1 DNA repair	ELG1 genotox	Rab9 promoter act	SMN2 splice enh	FLuc counter
Cc1cccc(-n2c(C)cc(C(=O)C(=O)Nc3nncs3)c2C)c1	/	/	/	/	/	-3%
O=S(=O)(NCc1csc(-c2ccccc2)n1)c1ccccc1	/	/	/	/	-6%	-17%
COc1ccccc1-c1cc2nc(C)c(CCC(=O)NCc3cccc(Cl)c3)c(C)n2n1	/	/	/	/	3%	?
Cc1ccc(C)c(NC(=O)c2cc(-c3cc(C)ccc3O)n[nH]2)c1	2µM*	?	?	26%	/	3µM*
CCCn1c(SCC(=O)Nc2nc(C)c(C(=O)OC)s2)nnc1C(C)C	-1%	-12%	0%	-3%	-9%	-1%
O=C(O)c1cnn(-c2nc(-c3ccc(F)cc3)cs2)c1C(F)(F)F	28%	?	14%	?	27%	21µM*
Cc1ccc(C)c(-n2c(C)cc(/C=N/NC(=O)c3c(C)nc4cc(C)ccn34)c2C)c1	-1%	18µM*	-2%	-3%	-4%	-20%
Cc1c(C(=O)NCCc2ccc(S(N)(=O)=O)cc2)sc2nc3n(c(=O)c12)CCCC3	/	/	/	/	/	-7%
COc1ccc2nc3sc(C(=O)NCCCN4CCc5ccccc5C4)cc3cc2c1	0%	3%	3%	10%	1%	19µM*
COc1ccc(Cl)cc1NC(=O)Nc1ccccc1C(N)=O	-6%	0%	6%	-3%	-19%	-3%
CCOc1ccc(C(=O)Cc2cc(OC)c(OC)cc2[N+](=O)[O-])cc1	?	27%	12%	?	-4%	-11%
Cc1cc(C)n2ncc(/C(N)=N/OC(=O)c3ccccc3F)c2n1	?	?	?	?	/	12µM*
CC1(C(=O)NCCN2CCOCC2)C=CCN1C(=O)c1ccccc1 (stereo not given)	12%	?	17%	28%	?	24µM*
Cc1ccc(S(=O)(=O)Nc2cccc(-c3ccc(N4CCCCCC4)nn3)c2)cc1C	?	?	?	3.2µM*	/	6µM*
COc1ccc2c(c1)NC(=O)CC(c1ccccc1)=N2	?	?	16µM*	26%	-2%	?
Cc1cc(=O)n2[nH]c(-c3ccc(Cl)cc3)cc2n1	?	?	13%	3.5µM*	14µM*	12µM*
Cc1ccc(N(C(=O)CCl)C(C(=O)NC2CCCCC2)c2cccnc2)cc1C (stereo not given)	-39%	9.2µM*	-14%	-40%	-43%[1.84 µM]	8%
Cc1ccc(/C(N)=N/OC(=O)c2cccc(Cn3cc(C(F)(F)F)ccc3=O)c2)cc1	?	2%	2%	10%	/	21µM*
Fc1ccc(CSc2ccc(-c3ccco3)nn2)cc1	3.2µM*	?	?	3.2µM*	22µM*	4.8µM*
N#CC(C#N)=C1C=CC=CN1/C(=C\c1ccccc1Cl)C(=O)c1ccccc1	-21%	?	-22%	-28%	-117%	?
CCCCCCCCN1N=N[C@H]2[C@H]1[C@@H]1C[C@H]2N(C(=O)OC(C)(C)C)O1	/	-9%	-1%	/	/	/
O=C(c1cc2c(s1)CCCCC2)N1CCN(c2ncccn2)CC1	8%	19%	2%	10%	2%	-2%[2.3 µM]
CCN(CC)C(=O)c1cc(-c2ccccc2OC)on1	?	?	?	?	12%	17µM*
COC(=O)c1c(C)nn(-c2ccc(F)cc2)c1-n1cccc1	/	/	/	/	-2%	3%
Nc1ccccc1C(=O)NCc1ccc(F)cc1	0%	8%	3%	-1%	1%	-1%
O=C1/C(=C/c2cccc3ccccc23)CCCc2ccccc21	20%	?	14%	26%	?	13µM*
CC(C)Oc1ccc(-c2nc3c(C#N)c[nH]n3c2NC2CCCCC2)cc1	/	/	/	/	/	-13%
O=C(CSc1cn(CC(=O)N2CCCCC2)c2ccccc12)Nc1ccc(C(F)(F)F)cc1	/	/	/	/	/	0%

From PubChem
